Screens: PubChem BioAssay, National Center for Advancing Translational Sciences (NCATS)
NS1 function inh: inhibitors of influenza NS1 protein function | AID 2326 | Potency, µM (top dose mostly 46.1 µM) | actives 0.4% (n = 270,000); calls by dose curve; note: actives are rising curves; nearly all actives have a fitted effect of over 50% in size
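Read-out: OD600 growth recovery of NS1-expressing budding yeast. Cells grown overnight at 30C in -URA glucose medium, washed, resuspended and diluted 1:100 in 2% galactose assay medium, pH 6.0. Same strain lacking NS1 served as positive control.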
CHX counter: counter-screen hit for Shiga toxin inhibitors, cycloheximide; cell reporter, cycloheximide protein synthesis inhibition counterscreen; max response, %; actives 12% (n = 300,000); in the data active = max response mostly above about 13%, no sharp cut-off; inactive = mostly below about 14%; note: read at 38.3 µM for the half of the compounds with a filed dose
Pf growth 96h: inhibits malaria parasite growth, 96 h; actives 6.9% (n = 320,000); Potency, µM (highest dose often 28.7 µM), actives largely listed as inhibitors; AID 504834; P. falciparum luciferase reporter growth, 96 h
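Luminescence readout: decreased luciferase signal marks inhibited growth of reporter-expressing P. falciparum in infected red cells (2% hematocrit, 0.05% parasitemia final), exposed to compound two generations (96 h, 37 C, 5% CO2).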
Pf growth 48h: inhibits P. falciparum growth in the first generation, 48 h; P. falciparum luciferase growth in erythrocytes, 48 h; Potency, µM (series often up to 28.7 µM), actives largely listed as inhibitors; actives 5.9% (n = 310,000); AID 504832
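Luciferase-expressing parasites in RBCs, 2% Hct / 0.1% parasitemia final; RPMI 1640 + 0.5% Albumax; 37 C, 5% CO2, one generation; luminescence read-out, lower signal = inhibition.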
Shiga toxin inh: Shiga toxin inhibition. inhibition, % at 38.7 µM. Vero cells, Shiga toxin protein synthesis inhibition reporter. actives 9.2% (n = 290,000); in the data active = inhibition mostly above about 28%, no sharp cut-off; inactive = mostly below about 43%
Flu NS1 inh: influenza NS1 function inhibition validation. shares compounds with NS1 function inh. influenza NS1 function cell assay, 15-point titration. activity change, negative = inhibition, % at 32.9 µM. 1,400 tested, under 10 active. AID 492980; calls by dose curve
PR8 titer: influenza NS1 inhibitors: inhibition of influenza A/PR/8/34 replication; virus titer (log TCID50), log10 TCID50 at 5 µM; actives 30% (n = 95); shares compounds with NS1 function inh; MDCK infected influenza A/PR/8/34, virus titer TCID50; active compounds read low; AID 504647; call rule not given here
A number is an active result; - = inactive; ? = inconclusive; . = no result shown; ! = a repeat was not active; [ ] = remark or other dose. Only some compounds are listed: those with a hit (about 21% of all), similar ones and a draw of the others. Unless noted, calls come from the whole dose curve; as a rule, active = well fitted inhibition curve with a large enough effect; inconclusive = small, poorly fitted or top-dose-only effect, or another doubt; inactive = no such curve, though single readings can be large or run the other way.

SMILES | NS1 function inh | CHX counter | Pf growth 96h | Pf growth 48h | Shiga toxin inh | Flu NS1 inh | others
COC(=O)C1=C[C@@H](C(=O)OC)[C@@H]2C3=C(C(=O)C2(C)C)[C@H](c2ccccc2)[C@@H]2C(=O)N(c4ccccc4)C(=O)[C@@H]2[C@@H]3C1 | . | - | . | . | - | .
Cc1ccccc1N1C(=O)NC(=O)/C(=C\c2ccc3c(c2)CCCN3Cc2ccccc2)C1=O | ? | - | - | - | - | -
COc1ccc(OC)c(S(=O)(=O)N2CCN(c3ccccc3)CC2)c1 | - | - | - | - | - | .
CCCOc1ccc(C(=O)Nc2cc(-c3nn4c(C)nnc4s3)ccc2C)cc1 | 4.5µM | - | - | . | - | -
O=C(NCCCN1CCOCC1)C1CC(=O)N(C2CCCCC2)C1 (configuration not stated) | 1µM | - | ? | - | - | -
O=C(COc1ccc2c(c1)oc(=O)c1ccccc12)NC(Cc1ccc(Cl)cc1)C(=O)O (configuration not stated) | 11µM | - | - | - | - | -
CCN(CC)CCN(Cc1cc2ccc(C)cc2[nH]c1=O)C(=O)NC1CCCCC1 | - | - | - | ? | - | .
N#Cc1ccccc1Cn1c(-c2cscn2)nc2ccccc21 | - | - | - | ? | - | .
O=C(Cc1ccc(Cl)cc1Cl)NCC1(N2CCOCC2)CCCCC1 | . | - | - | - | - | .
COc1cccc(-c2cc(=O)c3cc(NC(=O)c4ccc(N(C)C)cc4)ccc3[nH]2)c1 | 12.6µM | - | 13.1µM | 10.4µM | - | -
CC1CCN(S(=O)(=O)c2ccc3c(c2)N(CC(=O)NCCCOC(C)C)C(=O)CO3)CC1 | ? | - | - | - | - | -
Cc1nc(C)c(-c2nnc(-c3ccc(C(C)(C)C)cc3)o2)cc1C(=O)NN | 10µM | - | - | ? | - | -
Cc1cc(N2CCCC2)nc(-c2ccccc2O)n1 | 0.708µM | - | - | - | - | -
CCN(CC)C(=O)c1sc2nc(-c3cccs3)cc(-c3ccc(Cl)cc3)c2c1N | 4.47µM | - | 7.38µM | ? | - | ?
O=C(O)c1ccc(S(=O)(=O)N(Cl)Cl)cc1 | . | . | - | - | . | .
CCc1cccc(C)c1NC(=S)NCc1ccc2c(c1)cc(C)n2C | 14µM | - | 6.6µM | ? | - | -
COc1ccc(-n2cnnc2SCC(=O)c2ccc(S(=O)(=O)N3CCOCC3)cc2)cc1 | 1.8µM | - | . | ? | - | -
COc1ccc(OC)c(S(=O)(=O)N2CCN(C(=O)NC3CCCCC3)CC2)c1 | . | . | - | - | . | .
CCCN1C2=NCCCN2c2ccccc21 | - | - | ? | - | - | .
CC(=O)c1ccc(N2CCN(C(=O)c3cc(-c4ccc5c(c4)OCO5)nc4ccccc34)CC2)cc1 | 13µM | 20 | - | 6.6µM | 36 | - | PR8 titer=-
COC(=O)c1ccc(/C=C/c2ccc3cccc(OC)c3n2)cc1 | - | - | ? | - | - | .
O=C(CN1C(=O)COc2ccc(S(=O)(=O)N3CCCC3)cc21)NC1CCCCCCC1 | - | - | ? | - | - | .
CCn1c(C)cc(/C=C2/SC(=S)N(CC(=O)O)C2=O)c1C | . | - | - | - | - | .
Cc1ccc(CNC(=O)C(=O)NCCC2CCCCN2S(=O)(=O)c2ccccc2)cc1 (configuration not stated) | . | . | ? | - | . | .
Nc1ncnc2c1ncn2[C@@H]1O[C@H](C(=O)NC2CC2)[C@H](O)[C@H]1O | - | . | . | . | . | .
SMILES | NS1 function inh | CHX counter | Pf growth 96h | Pf growth 48h | Shiga toxin inh | Flu NS1 inh | others
CSCC[C@H](NC(=O)c1ccco1)c1nnc2ccccn12 | - | - | - | - | - | .
Cc1ccc(CSCC(=O)N/N=C/c2cccc(OC3CSC3)c2)cc1 | - | - | - | - | - | .
CN(C)c1ccc(C(=O)OCC(=O)N2CCOCC2)cc1 | ? | 23.5 | - | - | - | -
COc1cc(/C=C/C(=O)O)cc(S(=O)(=O)Nc2ccccc2Oc2ccccc2)c1OC | ? | - | - | ? | - | -
CC(C)CN(C(=O)COC(=O)c1ccccn1)c1c(N)n(Cc2ccccc2)c(=O)[nH]c1=O | . | . | - | - | . | .
O=C(Nc1ccccc1)C1CCCN(C(=O)c2ccc(Cl)cc2)C1 (configuration not stated) | . | - | - | - | - | .
COc1ccc(Nc2nc(C(=O)NCCCN3CCOCC3)cs2)cc1 | - | - | -[5.75 µM] | - | - | .
O=C(CCN1CCOCC1)Nc1c(-c2ccccc2)c2cc(Br)ccc2[nH]c1=O | - | - | ? | ? | - | .
COc1ccc(/C=N/NC(=O)CCc2c(C)n[nH]c2C)cc1OC | 5.6µM | - | . | - | - | -
N#Cc1c(Cl)nc(SCc2ccccc2)nc1-c1ccccc1 | ? | - | - | - | - | -
CC(NC(=O)c1cc(S(=O)(=O)N2CCCC2)ccc1Cl)c1ccccn1 (configuration not stated) | . | . | - | - | . | .
Cc1cccc(C(=O)Oc2ccccc2/C=N/NC(=O)c2ccc(NC(=O)C(C)(C)C)cc2)c1 | 20µM | - | ? | ? | - | -
COc1ccc(C)cc1S(=O)(=O)N1CCN(C(=O)c2ncoc2-c2ccccc2C)CC1 | ? | - | - | - | - | -
O=C(CCc1ccc(O)cc1)c1c(O)cc(O)cc1O | 12.6µM! | 19.7 | ? | ? | - | -
Cc1ccc(S(=O)(=O)N2CCC(C(=O)NNC(=O)c3cccnc3)CC2)cc1 | - | - | ? | - | - | .
CCN(CC)S(=O)(=O)c1ccc(Nc2ccc(-c3ccc4c(c3)OCCO4)nn2)cc1 | - | - | ? | - | - | .
COc1ccccc1-n1c(SCC(=O)N2CCOCC2)nc(O)c(Cc2ccccc2)c1=O | ? | - | . | - | - | -
CCOC(=O)C(Cc1ccccc1)NC(=O)CCc1c(C)nc2ncnn2c1C (configuration not stated) | - | - | - | - | - | .
COc1ccc(NS(=O)(=O)c2cccc(N/C(=N\S(=O)(=O)c3ccccc3)c3ccc(F)cc3)c2)cc1 | 11.2µM | - | ? | ? | - | -
CN(N=O)c1ccc(O)c(O)c1 | 5µM | . | . | . | . | -
CSC1=NCCN1C(=O)c1ccc2c(c1)OCO2 | ? | - | ? | ? | - | -
CC(C)CN(C(=O)COC(=O)c1ccc(Cl)nc1)c1c(N)n(Cc2ccccc2)c(=O)[nH]c1=O | . | . | - | - | . | .
Cc1nc(C)c(-c2nnc(-c3ccccc3Cl)o2)cc1C(=O)NN | - | - | ? | ? | - | .
O=C(O)CN1C(=O)/C(=C/c2ccc(N3CCCCC3)o2)SC1=S | ? | - | - | - | - | .
COc1ccc(NS(=O)(=O)c2cccc(C(=O)NNC(=O)CNC(=O)c3ccc(C)cc3)c2)cc1 | . | . | - | - | . | .
Cc1noc(/C=C/N(C)C)c1S(=O)(=O)N1CCCC(C(=O)NC(C)c2ccccc2)C1 (configuration not stated) | 1.8µM | - | ? | ? | - | ? | PR8 titer=-
